In PubChem BioAssay AID540259 (Broad Institute, 2011):
Measured potencies and affinities stand elsewhere. The source made the active and inactive calls.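 The calls were made as follows: active = cell killing, meaning signal decrease, with fitted half-maximal dose at or below ten times the top valid tested dose; inconclusive = poor fit, or flat curve with 30 to 70% signal loss; inactive = the rest.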

Assay: HeLa cell cytotoxicity, dose response, cytotoxicity control for MITF activator project, CellTiter-Glo luminescence, cherry-pick samples (AID 540259)
Settings: HeLa viability, CellTiter-Glo ATP luminescence, 24 h; series mostly up to 35 µM

COc1ccccc1/C=C/C=N/n1c(-c2ccccn2)n[nH]c1=S
outcome: inactive

C#CCSc1nnc(-c2ccc(O)cc2)o1
outcome: inactive

CC1CCc2nc(NC(=O)Cc3cccs3)sc2C1 (configuration not stated)
outcome: inactive

CC(C)(C)n1ncc2c(=O)n(CC(=O)c3ccccc3)cnc21
outcome: inactive

COC(=O)c1ccc(CSC2=NCCS2)cc1
outcome: inactive

O=C(Nc1cnc2ccccc2c1)N1CCCCC1
outcome: inactive

N#Cc1ccsc1NC(=O)CCc1ccccc1
outcome: inactive

COc1ccc2cc(C(N)=O)c(=Nc3ccccc3)oc2c1
outcome: inactive

O=C(N=C1N=C2C=CC=CN2Cc2ccccc21)c1ccc(S(=O)(=O)N2CCCC2)cc1
outcome: inactive

CCCCN(C(=O)Cc1cccs1)c1nnc(-c2cccnc2)s1
outcome: inactive

CN1CCN(/N=C/c2ccc(Br)cc2)CC1
outcome: inactive

O=c1c(-c2ccc(O)cc2)coc2cc(O)cc(O)c12
outcome: inactive

Fc1cc(Br)ccc1COc1ccc(-c2nnco2)cc1
outcome: inactive

CN(c1ccccc1)c1nc2ccsc2c(=O)s1
outcome: inactive

Cc1cccc(-c2nc(C#N)c(NC3CCCCC3)o2)c1
outcome: inactive

Cc1ccc(CSc2ccc(-c3cccs3)nn2)cc1
outcome: inactive

O=C(OCc1csc(-c2ccccc2)n1)c1ccc(O)cc1
outcome: inactive

O=c1[nH]c(Cc2cccs2)nc2scc(-c3ccc(Cl)cc3)c12
outcome: inactive

c1ccc2c(c1)CC/C2=N/Nc1nc2ccccc2[nH]1
outcome: inactive

c1csc(CSc2nc3ccccc3s2)c1
outcome: inactive

Nc1nc(COc2ccc3ccccc3c2)cs1
outcome: inactive

Cc1cccc(OCc2nc(-c3nonc3N)no2)c1C
outcome: inactive
